# From PubChem BioAssay (Tox21)
# The source made the active and inactive calls. Calls follow the shape of the dose curve; as a rule, active = well fitted curve in the direction sought with a large enough effect in the repeat runs; inconclusive = weak or mixed curves; inactive = flat fitted curve, though single readings scatter.
# Experiment: qHTS assay to test for compound auto fluorescence at 535 nm (green) in HepG2 cells (AID 720675)
# Details: green autofluorescence 485/535 nm, 1 h; series mostly up to 91.3 µM; fluorescence, % of fluorescein control: at the top concentration
# % is scaled to controls: 0 for no effect and ±100 for the full control effect.
Structure (SMILES),"fluorescence, % of fluorescein control",outcome
C=C1CCC2CC1C2(C)C (stereo unspecified),-0.0061% (inactive),–
CN1CCCC(CC2c3ccccc3Sc3ccccc32)C1 (stereo unspecified),-0.0795% [at 18.6 µM] (inactive),–
CC(C)c1nc(CN(C)C(=O)N[C@H](C(=O)N[C@@H](Cc2ccccc2)C[C@H](O)[C@H](Cc2ccccc2)NC(=O)OCc2cncs2)C(C)C)cs1,–,inactive
CC(C)(c1ccccc1)c1ccccc1,0.067% (inactive),–
CN1CCCC(n2nc(Cc3ccc(Cl)cc3)c3ccccc3c2=O)CC1 (stereo unspecified),-0.0729% [at 46 µM] (inactive),–
O=C(O)CCCCCCCCCCCBr,0.0396% (inactive),–
CCCCN1CCCC1C(=O)Nc1c(C)cc(C)cc1C (stereo unspecified),-0.0461% [at 46 µM] (inactive),–
Cc1ccccc1N=C(N)Nc1ccccc1C,0.0794% (inactive),–
CCOc1ccccc1O[C@H](c1ccccc1)[C@H]1CNCCO1,-0.0065% [at 46 µM] (inactive),–
CCOC(=O)c1ccc(C#Cc2ccc3c(c2)C(C)(C)CCS3)nc1,0.0323% [at 46 µM] (inactive),–
C=C/C(C)=C/C/C=C(\C)CCC=C(C)C,0.0027% (inactive),–
CCOC(=O)C1=C(C)NC(C)=C(C(=O)OC)C1c1cccc(Cl)c1Cl (stereo unspecified),0.0936% [at 46 µM] (inactive),–
Oc1cc2c(cc1O)[C@H]1c3ccc(O)c(O)c3OC[C@@]1(O)C2,-0.0844% [at 95.7 µM] (inactive),–
CN(C)CCC=C1c2ccccc2C=Cc2ccccc21,0.0215% [at 46 µM] (inactive),–
CN(C(=O)CN(CCO)CC(=O)N(C)C(C)(C)Cc1ccccc1)C(C)(C)Cc1ccccc1,-0.0053% [at 18.6 µM] (inactive),–
CC(=O)c1ccc([N+](=O)[O-])cc1,-0.0939% (inactive),–
CCCCCCCCCCCCCCN(CCO)CCO,-0.0232% (inactive),–
COc1cc(C(=O)NC2CCN(C)CC2)ccc1Nc1ncc2c(n1)N(C1CCCC1)CC(F)(F)C(=O)N2C,-0.0045% (inactive),–

Structure (SMILES),"fluorescence, % of fluorescein control",outcome
CC1=C(Br)C(=O)C(Br)=C/C1=C(/c1ccccc1S(=O)(=O)O)c1cc(Br)c(O)c(Br)c1C,-0.698% (inactive),–
COc1ccccc1NC(=O)c1cc2ccccc2cc1O,0.4% (inactive),–
O=C(Nc1cccc2c(=O)cc(-c3nn[nH]n3)oc12)c1ccc(OCCCCc2ccccc2)cc1,0.0607% [at 46 µM] (inactive),–
O=C(O)c1cccc(-c2noc(-c3ccccc3F)n2)c1,-0.0485% [at 46 µM] (inactive),–
O=C1c2ccccc2C(=O)N1CCc1noc(-c2ccc(CN3CCCCCC3)s2)n1,-0.007% (inactive),–
Oc1c(I)cc(I)c2cccnc12,-0.0896% [at 46 µM] (inactive),–
CCCCC(CC)CN (stereo unspecified),0.44% [at 95.7 µM] (inactive),–
OCCN1CCN(CCCN2c3ccccc3Sc3ccc(Cl)cc32)CC1,0.0508% [at 18.6 µM] (inactive),–
C[C@@H]1CC(=O)NN=C1c1ccc(NN=C(C#N)C#N)cc1,-0.166% [at 46 µM] (inactive),–
C[C@H]1c2cccc(O)c2C(O)=C2C(=O)[C@]3(O)C(O)=C(C(N)=O)C(=O)[C@@H](N(C)C)[C@@H]3[C@@H](O)[C@@H]21,-0.0778% [at 46 µM] (inactive),–
NNC(=O)CP(=O)(c1ccccc1)c1ccccc1,0.0383% [at 46 µM] (inactive),–
CN(C)CCN1C(=O)c2ccccc2N(C)c2ccccc21,0.0711% [at 46 µM] (inactive),–
C[C@]1(Cn2ccnn2)[C@H](C(=O)O)N2C(=O)C[C@H]2S1(=O)=O,-0.121% [at 46 µM] (inactive),–
c1ccc(C[n+]2cccc3ccccc32)cc1,-0.0087% (inactive),–
CC1CC(OC(=O)C(O)c2ccccc2)CC(C)(C)N1C (stereo unspecified),–,inactive
COc1ccccc1N1CCN(CC(O)COc2cccc3ccccc23)CC1 (stereo unspecified),-0.292% [at 46 µM] (inactive),–
CN1C(=O)OC(C)(C)C1=O,–,inactive
CC1=C(CC=O)C(C)(C)CCC1,-0.137% (inactive),–
